# Reference: the antibiotic and cytotoxicity screens of Wong et al. (2023)
# Among all 39,000 compounds or so, about 1,500 (3.8%) were called active. This is one part of a sample in which actives are shown more often than they occur.
# System: HSkMC (human skeletal muscle cells)
# Experiment: cytotoxicity call (relative viability < 0.9)
# Conditions: 10 µM
row,SMILES,cytotoxicity call
1,O=C(C[C@H]1C[C@H]2c3cc(NC(=O)Nc4ccc(C(F)(F)F)cc4)ccc3O[C@H]2[C@@H](CO)O1)NCCc1ccccc1,inactive
2,O=C(C[C@H]1CC[C@H]2[C@@H](COC[C@H](O)CN2C(=O)c2cnccn2)O1)NCc1ccc(Oc2ccccc2)cc1,inactive
3,C[C@@H]1CN([C@@H](C)CO)C(=O)c2cccc(N(C)C)c2O[C@H]1CN(C)S(=O)(=O)c1ccc(Cl)cc1,inactive
4,C[C@@H]1CCCCO[C@H](CN(C)S(=O)(=O)c2cccs2)[C@H](C)CN([C@@H](C)CO)C(=O)c2cc(NC(=O)c3ccccc3)ccc2O1,inactive
5,CCOC(=O)N1CCN(C(=O)C2CCN(S(=O)(=O)N(CC)CC)CC2)CC1,inactive
6,C[C@@H]1CCCCO[C@@H](CN(C)C(=O)CCC(F)(F)F)[C@@H](C)CN([C@@H](C)CO)C(=O)c2cc(NC(=O)CCC(F)(F)F)ccc2O1,inactive
7,CC(=O)Oc1cc2c(c(C)c1OC(C)=O)CC=C1[C@@]2(C)CC[C@@]2(C)[C@H]3C[C@](C)(C(=O)O)CC[C@]3(C)CC[C@]12C,active
8,COc1ccc(S(=O)(=O)N(C)C[C@@H]2Oc3ccc(NC(=O)Cn4cnnn4)cc3C(=O)N([C@@H](C)CO)C[C@H]2C)cc1,inactive
9,CN(C)C/C=C/C(=O)Nc1ccc(C(=O)Nc2cccc(Nc3ncc(Cl)c(-c4c[nH]c5ccccc45)n3)c2)cc1,active
10,C[C@@H]1CN([C@@H](C)CO)C(=O)c2cc(C#Cc3ccccc3F)cnc2O[C@@H]1CN(C)C(=O)Cc1cccnc1,inactive
11,COc1ccc(cc1)CN1CC[C@]2(CC1)CN([C@@H](CO)c1[nH]c3cc(ccc3c12)OC)C(=O)CN(C)C,inactive
12,C[C@H](O)C1=C[C@]2(CC[C@@H]3C(C(=O)O)=CO[C@@H](O[C@@H]4O[C@H](CO)[C@@H](O)[C@H](O)[C@H]4O)[C@@H]32)OC1=O,inactive
13,Cc1cccc(-n2cc(CN)cn2)c1,inactive
14,CO[C@H]1C[C@H](O[C@@H]2/C(C)=C/C[C@@H]3C[C@@H](C[C@]4(CC[C@H](C)[C@@H](C5CCCCC5)O4)O3)OC(=O)[C@@H]3C=C(C)/C(=N/O)[C@H]4OC/C(=C\C=C\[C@@H]2C)[C@]43O)O[C@@H](C)[C@@H]1O,active
15,C=C(C)C1CCC2(CO)CCC3(C)C(CCC4C5(C)CCC(O)C(C)(C)C5CCC43C)C12 (centres undefined),active
16,CCCNC(=O)N1C[C@@H](O)COC[C@@H]2O[C@@H](CC(=O)N3CCOCC3)CC[C@H]21,inactive
17,C/C(=C\CC[C@@H](C)[C@H]1C[C@@H](O)[C@@]2(C)[C@H]3CC[C@H]4C(C)(C)[C@@H](O[C@@H]5O[C@@H](CO[C@H]6OC[C@@H](O)[C@@H](O)[C@@H]6O)[C@@H](O)[C@@H](O)[C@@H]5O)CC[C@@]45C[C@@]35C[C@@H](O)[C@]12C)C(=O)O[C@H]1O[C@@H](CO)[C@@H](O)[C@@H](O)[C@@H]1O,inactive
18,CCCC[P+](CCCC)(CCCC)Cc1ccc(NC(=O)[C@@H](Cc2ccc3ccccc3c2)N=C(NC2CCCCC2)NC2CCCCC2)cc1,active
19,C[C@H]1O[C@@H](OC(=O)[C@]23CCC(C)(C)C[C@H]2C2=CC[C@H]4[C@@]5(C)CC[C@H](O[C@@H]6O[C@H](C(=O)O)[C@@H](O)[C@H](O[C@@H]7OC[C@@H](O)[C@H](O)[C@H]7O)[C@H]6O[C@@H]6O[C@H](CO)[C@H](O)[C@H](O)[C@H]6O)[C@@](C)(C=O)[C@@H]5CC[C@@]4(C)[C@]2(C)C[C@H]3O)[C@H](O[C@H]2O[C@@H](CO)[C@@H](O)[C@@H](O)[C@@H]2O)[C@@H](O)[C@H]1O[C@@H]1O[C@H](C)[C@@H](O[C@H]2OC[C@@H](O)[C@@H](O)[C@@H]2O)[C@H](O)[C@@H]1O,inactive
20,C[C@H]1CN([C@@H](C)CO)C(=O)c2cccc(NC(=O)Nc3ccc(F)cc3)c2O[C@H]1CN(C)Cc1ccc(-c2ccccc2)cc1,inactive
21,CC(=O)N[C@H]1[C@H](O[C@H]2CC[C@]3(C)[C@H]4CC=C5[C@@H]6CC(C)(C)CC[C@]6(C(=O)O[C@H]6OC[C@@H](O)[C@@H](O)[C@@H]6O)[C@@H](O)C[C@@]5(C)[C@]4(C)CC[C@H]3C2(C)C)O[C@H](CO[C@H]2OC[C@@H](O)[C@@H](O[C@H]3OC[C@@H](O)[C@@H](O)[C@@H]3O)[C@@H]2O)[C@@H](O[C@@H]2O[C@@H](C)[C@H](O)[C@@H](O)[C@H]2O[C@@H]2O[C@@H](C)[C@H](O)[C@@H](O)[C@H]2O)[C@@H]1O,inactive
22,CC(C)(N)c1ccccc1Br,inactive
23,C[C@H]1O[C@@H](O[C@H]2[C@@H](O)C[C@H](O[C@H]3[C@@H](O)C[C@H](O[C@H]4CC[C@@]5(C)[C@H](CC[C@@H]6[C@@H]5CC[C@]5(C)[C@@H](C7=CC(=O)OC7)CC[C@]65O)C4)O[C@@H]3C)O[C@@H]2C)C[C@H](O)[C@@H]1O,active
24,Cc1ccc(S(=O)(=O)Nc2ccc3c(c2)CC(=O)N([C@H](C)CO)C[C@H](C)[C@H](CN(C)Cc2ccc(Oc4ccccc4)cc2)O3)cc1,inactive
25,C[C@@H]1CN([C@H](C)CO)C(=O)c2cc(NS(=O)(=O)c3ccc(Cl)cc3)ccc2O[C@H]1CN(C)Cc1ccc(-c2ccccc2)cc1,active
26,C[C@H](CO)N1C[C@H](C)[C@H](CN(C)C(=O)Cc2ccccc2)Oc2ncc(C#CC3(O)CCCC3)cc2C1=O,active
27,CC1OC(OC2C(O)CC(OC3C(O)CC(OC4CCC5(C)C(CCC6C5CCC5(C)C(C7=CC(=O)OC7)CCC65O)C4)OC3C)OC2C)CC(O)C1O (centres undefined),active

row,SMILES,cytotoxicity call
1,C[C@@H]1CN([C@H](C)CO)C(=O)c2cc(NS(=O)(=O)c3ccccc3)ccc2O[C@@H](C)CCCCO[C@@H]1CN(C)Cc1ccc2c(c1)OCO2,inactive
2,C[C@@H]1CCCCO[C@H](CN(C)S(=O)(=O)c2ccc(Cl)cc2)[C@@H](C)CN([C@H](C)CO)C(=O)c2cc(NC(=O)Nc3ccc4c(c3)OCO4)ccc2O1,inactive
3,Cc1ccc(S(N)(=O)=O)cc1,inactive
4,CCCC(=O)Nc1ccc2c(c1)OC[C@@H](C)N(C(=O)Cc1ccccn1)C[C@@H](C)[C@H](OC)CN(C)C2=O,inactive
5,C[C@H]1CCCCO[C@@H](CN(C)C(=O)Nc2ccc3c(c2)OCO3)[C@@H](C)CN([C@@H](C)CO)C(=O)c2cc(NC(=O)Cc3ccccc3)ccc2O1,inactive
6,COc1cccc(NC(=O)N(C)C[C@H]2OCc3ccccc3-c3c(n(C)c4ccccc34)C(=O)N([C@H](C)CO)C[C@H]2C)c1,inactive
7,COc1ccc(NC(=O)N(C)C[C@@H]2Oc3ccc(NC(=O)Nc4cccc5ccccc45)cc3C(=O)N([C@H](C)CO)C[C@@H]2C)cc1,inactive
8,COc1ccc(S(=O)(=O)Nc2ccc3c(c2)C(=O)N([C@@H](C)CO)C[C@@H](C)[C@H](CN(C)Cc2ccc(C(F)(F)F)cc2)OCCCC[C@@H](C)O3)cc1,active
9,COC(=O)[C@@]12CC[C@@H](C)[C@@H](C)[C@@H]1C1=CC[C@H]3[C@@]4(C)CC[C@@H](OC(C)=O)C(C)(C)[C@@H]4CC[C@@]3(C)[C@@]1(C)CC2,inactive
10,C[C@H](CO)N1C[C@H](C)[C@@H](CN(C)Cc2ccc(F)cc2)Oc2cc(C#CC3CC3)ccc2S1(=O)=O,inactive
11,C[C@H](CO)N1C[C@H](C)[C@@H](CN(C)Cc2ccc(C(F)(F)F)cc2)Oc2ccc(NC(=O)Nc3ccc(F)cc3)cc2CC1=O,active
12,CNC(=O)CN1C(=O)[C@@H]2[C@@H](C1=O)[C@@H]1C=C[C@@H]2C1,inactive
13,C[C@@H]1CN([C@H](C)CO)C(=O)c2cc(NC(=O)NC3CCCCC3)ccc2O[C@@H](C)CCCCO[C@@H]1CN(C)Cc1ccc2c(c1)OCO2,inactive
14,O=C1N(CCS(=O)(=O)c2ccccc2)Cc2ccccc2C[C@@]12COC(c1ccc(OCCCO)cc1)=N2,active
15,CN(C)CCN1CC2(CCN(C(=O)c3cnccn3)CC2)OCC1=O,inactive
16,COc1cccc(NC(=O)C[C@@H]2CC[C@H]3[C@H](COc4ccc(NC(=O)C5CCOCC5)cc4C(=O)N3C)O2)c1,inactive
17,C[C@@H]1CN([C@@H](C)CO)C(=O)c2cc(NC(=O)C3CC3)ccc2O[C@@H]1CN(C)C(=O)NC1CCCCC1,inactive
18,Cc1ccc(S(=O)(=O)Nc2ccc3c(c2)C(=O)N([C@H](C)CO)C[C@H](C)[C@@H](CN(C)Cc2ccc(Oc4ccccc4)cc2)O3)cc1,inactive
19,C[C@@H]1CCCCO[C@H](CN(C)Cc2ccc(Cl)c(Cl)c2)[C@@H](C)CN([C@H](C)CO)C(=O)c2cc(NC(=O)C3CCCCC3)ccc2O1,inactive
20,C[C@H]1CN([C@@H](C)CO)C(=O)c2cccc(NC(=O)c3ccc(-c4nccs4)cc3)c2O[C@@H]1CN(C)Cc1ccc(C(F)(F)F)cc1,active
21,N[C@@H](CC(=O)Nc1ccc(Cl)cc1)C(=O)O,inactive
22,C[C@@H]1CN([C@H](C)CO)C(=O)Cc2cc(NC(=O)CCCCCC(=O)Nc3ccccc3N)ccc2O[C@@H]1CN(C)Cc1ccc(Cl)c(Cl)c1,inactive
23,COc1ccc(S(=O)(=O)N(C)C[C@H]2OCCCC[C@H](C)Oc3ccc(NC(=O)C4CCCCC4)cc3C(=O)N([C@H](C)CO)C[C@@H]2C)cc1,inactive
24,COc1ccccc1CNC(=O)C[C@@H]1C[C@H]2c3cc(NC(=O)C4CCOCC4)ccc3O[C@H]2[C@@H](CO)O1,inactive
25,CC(C)=CCC[C@](C)(O[C@@H]1O[C@H](CO[C@@H]2OC[C@@H](O)[C@H](O)[C@H]2O)[C@@H](O)[C@H](O)[C@H]1O)[C@H]1CC[C@]2(C)[C@@H]1[C@H](O)C[C@@H]1[C@@]3(C)CC[C@H](O[C@@H]4O[C@H](CO)[C@@H](O)[C@H](O)[C@H]4O)C(C)(C)[C@@H]3CC[C@]12C,inactive
26,C[C@H](CO)N1C[C@H](C)[C@@H](CN(C)Cc2ccc(C(F)(F)F)cc2)Oc2ccc(NC(=O)Nc3ccccc3)cc2CC1=O,inactive
27,CS(=O)(=O)[C@H]1CCNC1,inactive
